The values below come from PubChem BioAssay (NCI).

About 83,000 compounds went through this panel and 20% of them were active in at least one assay; those are over-represented in the sample as a whole.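 Step 1: grow cells in 96-well plates. Step 2: add test compound at a single concentration. Step 3: incubate 48 h. Step 4: record percent growth.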 A number with no mark means an inactive call. Calls of active or inactive are those of the source. The calls were made as follows: active = growth percent below 10; inactive = the rest.

Common to all, as to assay: NCI-60 one-dose screen, 48 h (100 = growth as untreated, 0 = no growth, -100 = all killed)
The test system of one assay is HCT-15 colon. As to conditions: 10 µM unless noted.
A further assay has as its system HT29 colon. The note with it: 10 µM unless noted.
The next assay deals with SNB-75 CNS. As to conditions: 10 µM unless noted.
The test system of a further assay is SNB-19 CNS. As to conditions: 10 µM unless noted.
The test system of a further assay is U251 CNS. As to conditions: 10 µM unless noted.
The subject of a further assay is PC-3 prostate. The note with it: 10 µM unless noted.
For another assay, the system named is SK-MEL-5 melanoma. The note with it: 10 µM unless noted.
In a further assay the test system is UACC-62 melanoma. As to conditions: 10 µM unless noted.
Another assay deals with LOX IMVI melanoma. As to conditions: 10 µM unless noted.
The subject of the next assay is SK-MEL-28 melanoma. As to conditions: 10 µM unless noted.
The subject of the next assay is SK-MEL-2 melanoma. As to conditions: 10 µM unless noted.
In the next assay the test system is EKVX NSCLC. As to conditions: 10 µM.
Another assay deals with SN12C renal. The note with it: 10 µM unless noted.
A further assay concerns UO-31 renal. The note with it: 10 µM unless noted.
The test system of a further assay is ACHN renal. As to conditions: 10 µM unless noted.
The next assay deals with CAKI-1 renal. As to conditions: 10 µM unless noted.
In the next assay the test system is A498 renal. The note with it: 10 µM unless noted.
For a further assay, the system named is CCRF-CEM leukemia. The note with it: 10 µM.
For another assay, the system named is MOLT-4 leukemia. The note with it: 10 µM unless noted.
In a further assay the test system is TK-10 renal. As to conditions: 10 µM unless noted.

In the case of `O=C(N/N=C/c1coc2ccccc2c1=O)c1cc2oc(-c3ccccc3)cc2[nH]1`, the growth in the assay on HCT-15 colon is 100%; in the assay on HT29 colon it was 107%; in the assay on SNB-75 CNS, 83.8%; in the assay on SNB-19 CNS it was 92.9%; in the assay on U251 CNS, 97.9%; in the assay on PC-3 prostate, 72.1%. Moreover, the growth was 84% in the assay on SK-MEL-5 melanoma; 94.6% in the assay with UACC-62 melanoma; 98.4% with LOX IMVI melanoma; 91.9% in the assay with SK-MEL-28 melanoma; 75.4% in the assay with SK-MEL-2 melanoma; 90.5% in the assay on EKVX NSCLC. The growth with SN12C renal was 120%; with UO-31 renal, 86.2%; in the assay on ACHN renal, 106%; in the assay with CAKI-1 renal, 95.3%; in the assay on A498 renal, 101%; in the assay on CCRF-CEM leukemia it was 103%. Further, the growth in the assay with MOLT-4 leukemia was 55.9%.
For the compound `CCN(CCO)CCNc1ccc(C)c2sc3cc(OC)ccc3c(=O)c12`, the growth in the assay on HCT-15 colon was 41.1%; with HT29 colon, 33.1%; in the assay with SNB-75 CNS, 70.9%; in the assay on SNB-19 CNS, 67.7%; in the assay on U251 CNS, 54%; with PC-3 prostate, 71.2%. The growth in the assay with SK-MEL-5 melanoma is 80.6%; in the assay on UACC-62 melanoma it was 98.9%; in the assay with LOX IMVI melanoma, 50.7%; with SK-MEL-28 melanoma, 94.2%; in the assay with SK-MEL-2 melanoma, 99.1%; with EKVX NSCLC, 86.4%. The growth in the assay with SN12C renal was 55.9%; in the assay with UO-31 renal it was 49.4%; in the assay with TK-10 renal it was 79.3%; in the assay on ACHN renal, 36.8%; in the assay with CCRF-CEM leukemia, 47.9%; with MOLT-4 leukemia, 21.7%.
For the compound `N=C(N)N=Nc1ccc(NN=C(N)N)c2ccccc12`, the growth in the assay on HCT-15 colon was 110%; in the assay with HT29 colon, 99.3%; in the assay on SNB-75 CNS, 73.1%; with SNB-19 CNS, 51.7%; with U251 CNS, 35.5%; in the assay on PC-3 prostate, 87.8%. In addition, the growth with SK-MEL-5 melanoma is 138%; in the assay with UACC-62 melanoma, 102%; in the assay with LOX IMVI melanoma it was 103%; in the assay on SK-MEL-28 melanoma, 113%; with SK-MEL-2 melanoma, 104%; in the assay on EKVX NSCLC, 116%. In addition, the growth with SN12C renal was 73.2%; in the assay with UO-31 renal, 69.6%; with TK-10 renal it was 108%; in the assay with ACHN renal, 105%; in the assay with CCRF-CEM leukemia, 101%; in the assay on MOLT-4 leukemia it was 97.1%.
In the case of `C#CCCCCCCC[C@@H]1OC(=O)[C@H]([C@@H](C)CC)NC(=O)[C@@H]([C@@H](C)CC)NC(=O)CC(=O)[C@@H]1C`, the growth with HCT-15 colon was 97.3%; in the assay on HT29 colon, 122%; in the assay on SNB-75 CNS, 80.9%; in the assay on SNB-19 CNS, 97.6%; in the assay with U251 CNS, 105%; in the assay with PC-3 prostate, 90.8%. Further, the growth in the assay on SK-MEL-5 melanoma was 102%; in the assay on UACC-62 melanoma, 83%; in the assay with LOX IMVI melanoma it was 92%; in the assay with SK-MEL-28 melanoma, 109%; in the assay with SK-MEL-2 melanoma it was 107%; in the assay with EKVX NSCLC, 93.4%. The growth is 94.9% in the assay on SN12C renal; 60.9% in the assay on UO-31 renal; 86.8% in the assay on ACHN renal; 69.8% with CAKI-1 renal; 86.6% in the assay on A498 renal; 93% with CCRF-CEM leukemia. Also, the growth with MOLT-4 leukemia is 87.2%.
As for `CCCC(C)c1cc(Cc2cc(Cl)cc(Cl)c2O)c(O)c(Cc2cc(Cl)cc(Cl)c2O)c1` (stereo not given), the growth in the assay on HCT-15 colon is 6.15% (active); with HT29 colon it was 14.4%; in the assay with SNB-75 CNS it was 12.2%; in the assay with SNB-19 CNS, 24.2%; with U251 CNS it was 7.55% (active); in the assay with PC-3 prostate, 3.76% (active). The growth in the assay on SK-MEL-5 melanoma was -58.5% (active); with UACC-62 melanoma it was -5.72% (active); in the assay with LOX IMVI melanoma, 5.31% (active); in the assay with SK-MEL-28 melanoma, 8.03% (active); with SK-MEL-2 melanoma, 1.41% (active); with EKVX NSCLC it was 6.21% (active). Besides, the growth was 5.5% (active) in the assay on SN12C renal; 6.1% (active) in the assay with UO-31 renal; 17.4% in the assay with TK-10 renal; 15.6% in the assay with CAKI-1 renal; -29.8% (active) in the assay on A498 renal; 6.76% (active) in the assay on CCRF-CEM leukemia. In the assay on MOLT-4 leukemia, the growth was -8.73% (active).
For the compound `CCC(C)(C)c1ccc(OCCCCCCN2CCNCC2)cc1`, the growth in the assay with HCT-15 colon was -36.1% (active); in the assay on HT29 colon it was 8.87% (active); in the assay on SNB-75 CNS, 60.5%; in the assay with SNB-19 CNS it was 68.6%; in the assay with U251 CNS it was 18.8%; in the assay with PC-3 prostate, 64.3%. For the same compound, the growth with SK-MEL-5 melanoma is 34.2%; in the assay with UACC-62 melanoma, 85.6%; in the assay on LOX IMVI melanoma it was -47.1% (active); with SK-MEL-28 melanoma it was 74.2%; in the assay on SK-MEL-2 melanoma, 96.9%; with EKVX NSCLC, 115%. In addition, the growth with SN12C renal is 88.2%; in the assay with UO-31 renal, 63.5%; with TK-10 renal it was 90.4%; in the assay with CAKI-1 renal, 70%; in the assay on A498 renal, 71.2%; with CCRF-CEM leukemia, 4.24% (active). Moreover, the growth in the assay on MOLT-4 leukemia was 10.4%.
For `COc1cc(NC(C)CCCN)c2nc(C)ccc2c1OC` (stereo not given), the growth in the assay with HCT-15 colon was 106%; in the assay on HT29 colon, 93.2%; in the assay with SNB-75 CNS it was 98.7%; in the assay with SNB-19 CNS it was 107%; in the assay on U251 CNS, 94.7%; in the assay with PC-3 prostate, 85.9%. Further, the growth was 101% in the assay with SK-MEL-5 melanoma; 108% in the assay with UACC-62 melanoma; 106% in the assay with LOX IMVI melanoma; 101% with SK-MEL-28 melanoma; 99.6% with SK-MEL-2 melanoma; 97.1% in the assay with EKVX NSCLC. For the same compound, the growth was 99% with SN12C renal; 95.7% in the assay with UO-31 renal; 110% with TK-10 renal; 106% with CAKI-1 renal; 92.7% in the assay on A498 renal; 24.8% in the assay on CCRF-CEM leukemia. Besides, the growth in the assay with MOLT-4 leukemia was 6.98% (active).
`COC(=O)C(C)[C@H]1CC[C@@H]2[C@]1(C)CC=C1[C@]23C=C[C@]2(C[C@@H](OC(C)=O)CC[C@]12C)C(C(=O)OC)C3C(=O)OC` (stereo not given in full): the growth in the assay on HCT-15 colon is 61.5%; in the assay on HT29 colon it was 95.2%; with SNB-75 CNS, 98.5%; in the assay with SNB-19 CNS it was 95.9%; in the assay with U251 CNS it was 88.8%; in the assay on PC-3 prostate, 57.1%. The growth in the assay on SK-MEL-5 melanoma was 60.6%; in the assay on UACC-62 melanoma it was 79.9%; with LOX IMVI melanoma, 91.7%; in the assay on SK-MEL-28 melanoma, 95%; in the assay on SK-MEL-2 melanoma it was 100%; in the assay on EKVX NSCLC, 86.1%. Further, the growth with SN12C renal is 100%; in the assay on UO-31 renal it was 86.7%; with TK-10 renal, 109%; in the assay with CAKI-1 renal, 94.7%; in the assay on A498 renal, 106%; with CCRF-CEM leukemia it was 74.4%. Moreover, in the assay with MOLT-4 leukemia, the growth was 46.7%.
